NPR2 activator = GC-B (human) receptor activation | AID 1920062 | activation, % at 10 µM | P20594 | HEK293-GC-B cells, CNP EC30, cGMP TR-FRET; 0% at EC30 CNP, 100% saturating CNP | 0.11% of 370,000 active;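 active = activation at 10 µM reaching about 35% in either raw or pattern-adjusted values, limit read from the data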
PLCb3 inh = inhibitors of human phospholipase C beta3; Purified PLC-beta3, fluorogenic substrate, fluorescence; Q01970; 0.18% of 370,000 active; inhibition, % at 12.2 µM; in the data active = inhibition above about 11%;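 note: 0% = median of compound wells on plate and 100% = full blocker control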
Target sequence (Q01970 whole entry, looked up): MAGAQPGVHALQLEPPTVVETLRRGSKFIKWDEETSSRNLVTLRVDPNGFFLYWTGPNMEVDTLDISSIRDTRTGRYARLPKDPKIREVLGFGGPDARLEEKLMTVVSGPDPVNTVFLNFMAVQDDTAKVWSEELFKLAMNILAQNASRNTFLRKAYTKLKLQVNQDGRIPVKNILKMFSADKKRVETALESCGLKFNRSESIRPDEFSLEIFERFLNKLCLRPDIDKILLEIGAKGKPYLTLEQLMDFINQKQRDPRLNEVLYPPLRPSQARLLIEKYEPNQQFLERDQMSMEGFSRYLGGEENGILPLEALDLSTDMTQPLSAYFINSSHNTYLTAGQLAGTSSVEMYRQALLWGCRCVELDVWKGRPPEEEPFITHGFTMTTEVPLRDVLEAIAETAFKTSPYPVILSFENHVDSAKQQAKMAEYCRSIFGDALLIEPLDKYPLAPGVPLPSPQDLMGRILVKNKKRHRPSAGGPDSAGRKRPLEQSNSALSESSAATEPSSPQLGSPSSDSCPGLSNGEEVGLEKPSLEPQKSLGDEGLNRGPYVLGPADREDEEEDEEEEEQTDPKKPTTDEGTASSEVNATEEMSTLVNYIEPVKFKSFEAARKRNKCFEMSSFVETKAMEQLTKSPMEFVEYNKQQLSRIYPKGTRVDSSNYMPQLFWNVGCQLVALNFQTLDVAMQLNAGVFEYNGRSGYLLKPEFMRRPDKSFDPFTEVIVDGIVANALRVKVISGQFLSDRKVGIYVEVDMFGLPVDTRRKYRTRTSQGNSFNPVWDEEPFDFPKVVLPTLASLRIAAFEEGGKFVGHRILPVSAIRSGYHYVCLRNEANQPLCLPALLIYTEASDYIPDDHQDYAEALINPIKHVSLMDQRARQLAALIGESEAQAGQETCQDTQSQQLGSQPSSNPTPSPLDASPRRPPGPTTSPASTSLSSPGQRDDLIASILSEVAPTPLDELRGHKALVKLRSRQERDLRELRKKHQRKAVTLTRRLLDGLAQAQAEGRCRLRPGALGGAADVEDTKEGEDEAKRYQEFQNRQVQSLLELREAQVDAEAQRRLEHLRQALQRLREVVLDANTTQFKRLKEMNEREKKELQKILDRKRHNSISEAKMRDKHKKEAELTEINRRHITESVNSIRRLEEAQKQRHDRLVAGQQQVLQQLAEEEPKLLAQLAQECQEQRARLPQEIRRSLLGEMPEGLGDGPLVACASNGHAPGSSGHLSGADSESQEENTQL
Rce1 inhib = blocks yeast Ras-converting enzyme; yeast membranes, quenched prenylated peptide cleavage fluorescence; calls only; 0.27% of 290,000 active; AID 2563;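 active = fall in fluorescence gain of 50% or more versus controls, with final raw signal at or below 3038400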;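 note: plate controls were neutral control wells for no effect and wells lacking membranes for full effect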
NPR1 activator = GC-A (human) enzyme activation. AID 1671463. HEK293 GC-A cells, cGMP TR-FRET, EC30 ANP; 0% at EC30 ANP, 100% saturating ANP. 0.14% of 370,000 active. activation, % at 10 µM. P16066; in the data active = activation above about 40%
PLC-gamma1 inh = inhibitors of human phospholipase C gamma1; P19174; AID 720700; purified PLC-gamma1, fluorogenic substrate, fluorescence; 0.84% of 370,000 active; inhibition, % at 12.2 µM; in the data active = inhibition above about 9.5%
M18AAP inhibitor = blocks P. falciparum M18 aspartyl aminopeptidase; recombinant PfM18AAP, H-Glu-NHMec fluorogenic cleavage; inhibition, % at 7.35 µM; 1.2% of 290,000 active; AID 1822;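 active = inhibition above the campaign mean inhibition over all tested compounds plus 3 SD, cut at about 28% in these data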;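 note: 0% = plate median of test compound wells and 100% = 2 mM ZnCl2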
Numbers without * were called inactive; i = inactive; . = no result given; + = active, no number. An excerpt weighted towards active compounds, which were near 2.2% of everything screened.

SMILES | NPR2 activator | PLCb3 inh | Rce1 inhib | NPR1 activator | PLC-gamma1 inh | M18AAP inhibitor
Clc1ccc(-c2nnc(SCc3cccc4ccccc34)n2-c2ccc(Cl)cc2)cc1 | 4.2 | 2.6 | . | -4.3 | 4.1 | .
CSc1c(N(C)C)c(=O)c1=S | -0.5 | 2.1 | . | 3.7 | 2.4 | .
Fc1ccc(CN2CCN(C(c3ccccc3)c3ccccc3)CC2)cc1 | -5.2 | -4.8 | i | -12.9 | 2.2 | 5.7
O=c1/c(=C/c2ccccn2)sc2nc3ccccc3n12 | -2.9 | -9.8 | i | -3.0 | -9.1 | 36.1*
Cc1cccc(-c2cccc3c4c([nH]c23)[C@@H]2C[C@H](N(C)C(=O)c3ccco3)[C@H]([C@H](C)O)C(=O)N2CC4)c1 | 2.2 | -56.4 | . | -1.5 | -36.0 | .
COc1cc(C(=O)NCCC(c2ccccc2)c2ccccc2)cc(OC)c1OC | 118.4* | 0.3 | i | 2.8 | -1.0 | 2.7
Cc1cccc(C2Nc3ccccc3C(=O)N2NC(=O)c2ccc([N+](=O)[O-])cc2)n1 (stereo not given) | 9.9 | 2.0 | i | -3.3 | 2.2 | 39.5*
NC(=S)N/N=C/c1cccc(O)c1O | 2.2 | -80.8 | i | -1.8 | -79.9 | 40.0*
CCOc1ccc(S(=O)(=O)N(CC)CC(=O)N2CCCC2)cc1C | 1.1 | -0.1 | i | -1.0 | 1.1 | -2.7
COc1cc(/C=N/n2c(-c3cc(-c4ccccc4)n[nH]3)n[nH]c2=S)ccc1OCc1ccccc1 | -12.4 | -4.9 | . | -4.0 | -0.3 | .
O=C(CC1(O)C(=O)N(C/C=C/c2ccccc2)c2ccccc21)c1ccccn1 (stereo not given) | -1.9 | -2.1 | + | -5.0 | 1.7 | 31.6*
CSCCCNC(=O)Cn1nc(Cc2ccncc2)c2ccccc2c1=O | -0.2 | 1.6 | . | 4.6 | -1.1 | .
O=C(NC(=S)Nn1cnnc1)c1ccccc1 | 11.1 | 2.8 | i | 1.1 | 0.5 | .
COc1ccc(OC)c(C2CC(=O)N3CN(c4cccc(Cl)c4C)CSC3=C2C#N)c1 (stereo not given) | 0.9 | -2.7 | i | 6.0 | -2.1 | 37.7*
O=c1cc(N=Nc2ccc(Cl)cc2)[nH]c(=O)[nH]1 | 10.8 | -8.3 | i | 15.9 | 3.2 | 69.7*
CC(C)Oc1ccc(C(CCN)C2CCCCC2)cc1 (stereo not given) | -12.6 | -3.8 | i | -19.5 | 11.8* | 5.0
Cc1ccc(-c2nc(SCC(=O)N(C)C3CCS(=O)(=O)C3)[nH]c2-c2ccc(C)cc2)cc1 (stereo not given) | 0.6 | -8.0 | + | -3.6 | -2.4 | 1.3
COCCNc1nc2c(c(=O)n(Cc3ccc(OC)cc3)c(=O)n2C)n1C | 10.6 | 0.7 | i | 11.6 | -0.4 | -8.3
O=c1[nH][nH]c(-c2ccccc2O)c1C(C[N+](=O)[O-])c1cccc(Cl)c1 (stereo not given) | 2.0 | -3.4 | i | 1.1 | 1.7 | 30.5*
COc1ccc(OC)c(N=c2oc3cc(O)ccc3cc2C(N)=O)c1 | 0.1 | -355.4 | i | 56.3* | -290.4 | 6.0
COc1ccc(C(CNC(=O)c2ccc(C)c(S(=O)(=O)N3CCCCC3)c2)N2CCCC2)cc1 (stereo not given) | -17.4 | -8.4 | . | -20.4 | -2.0 | .
O=c1cc(C(F)(F)F)[nH]c(=S)n1-c1ccccc1 | -0.9 | -4.4 | i | 2.4 | -1.1 | 30.1*
COc1cc(/C=C2/C(=O)CNC2=O)ccc1O | -3.7 | 0.7 | i | 13.7 | 4.6 | 3.8
O=C(NCC(c1ccccc1)c1ccccc1)[C@H](Cc1ccccc1)NC1(C(=O)NC2CCCCC2)CCCCCC1 | -2.6 | 1.2 | . | -2.4 | 0.2 | .
Cc1n[nH]c(C)c1S(=O)(=O)NCCc1ccccc1F | -0.7 | 3.3 | . | 5.8 | 1.9 | .
SMILES | NPR2 activator | PLCb3 inh | Rce1 inhib | NPR1 activator | PLC-gamma1 inh | M18AAP inhibitor
C[C@H]1[C@@H](NC(=O)C2CCC2)CC[C@@]23CCCN2C(=O)CCC[C@@H]13 | 1.0 | 0.9 | . | -0.9 | 1.0 | .
CSC(=Cc1ccc(C(=O)c2ccc(C)cc2)n1C)S(C)=O (stereo not given) | -15.9 | -52.1 | . | 0.7 | -33.2 | .
O=C(CSc1ncccn1)NNC(=O)c1ccccc1 | -0.6 | -5.1 | i | -0.6 | -0.2 | -2.7
Nc1ncc(N=Nc2cc(C(=O)O)ccc2Cl)s1 | 0.2 | -13.6 | . | 0.3 | -7.3 | 28.8*
CC1Oc2ccccc2C=C1/C=N/NC(=O)[C@@H](C)NC(=O)OC(C)(C)C (stereo not given in full) | -3.5 | -223.8 | + | -3.7 | -160.5 | 3.2
Cn1c(SCC(=O)NCC2CCCO2)ncc(C(=O)Nc2ccc(Cl)cc2)c1=O (stereo not given) | -10.6 | -8.0 | i | 45.3* | -2.3 | .
COc1ccc(C(=O)N[C@H](C(=O)NCc2ccc(C)cc2)C(C)C)cc1 | -6.4 | -6.2 | . | -1.6 | -0.7 | 3.1
Cc1ccc(-c2nnc(SCC(=O)Nc3ccc4c(c3)OCCO4)n2-c2ccc(C)cc2)cc1 | 2.6 | 0.1 | . | 3.4 | 1.4 | .
Cc1cc(C)cc(NC(=O)OC2CC3CC2[C@H]2CCCCN2[C@H]3Cc2ccccc2)c1 (stereo not given in full) | -1.8 | -2.8 | . | -8.7 | 0.8 | .
CCCC1=C(C(=O)OCC)C(/C=C/c2ccccc2)n2ncnc2N1 (stereo not given) | 1.2 | . | . | 44.8* | . | -3.7
O=C(OCc1cn(Cc2ccccc2)nn1)N1CCOCC1 | -0.3 | 0.1 | . | -1.3 | 0.7 | .
COc1cc(OC)cc(C(=O)NNc2nc3cc4c(cc3s2)OCO4)c1 | 1.7 | -25.1 | i | -0.6 | -20.5 | 31.2*
Cc1cccc2c3c([nH]c12)CCN(C)C3 | -2.9 | -12.2 | i | 4.0 | -3.1 | 28.7*
Cc1ccc(NC(=O)c2ncn[nH]2)cc1 | -1.4 | -0.2 | i | -3.8 | 4.0 | 5.0
CCn1c(COc2ccc(C)cc2)nnc1SCC(=O)c1ccc(-c2ccccc2)cc1 | 0.7 | 1.6 | . | -5.4 | 0.9 | .
CC(c1nnc(SCC(=O)N2CCc3ccccc32)n1-c1ccc(Cl)cc1)N(C)C (stereo not given) | -11.5 | 1.4 | i | -15.3 | 4.3 | -4.6
COCCCNC(=O)C[C@H]1C[C@@]2(C(=O)OC)C(=C[C@H](COCc3ccccc3)O[C@@H]2C)N(Cc2cccc3ccccc23)C1=O | 4.5 | -2.5 | . | 0.6 | 7.0 | .
O=C(CSc1nnc(-c2ccccc2)n1-c1ccccc1)Nc1ccccc1-c1ccccc1 | -0.4 | -1.1 | . | -9.9 | -1.6 | .
C[C@H]1CN(C(=O)OC(C)(C)C)CCN1c1ccc(N2CCS(=O)(=O)CC2)c(C#N)c1 | -0.1 | -49.5 | . | 0.4 | -34.4 | .
CN1C(=O)/C(=C/c2ccc(O)c([N+](=O)[O-])c2)NC1=S | -2.6 | 2.4 | i | 1.2 | 1.1 | 10.5
COc1ccccc1CCn1cnc(-c2ccc(F)cc2)c1CC(C)C | -9.2 | 2.2 | . | -3.9 | 0.7 | .
COc1cccc(C2CC3(CC(C)(C)NC(=S)N3)Oc3cc(O)ccc32)c1 (stereo not given) | -3.0 | 0.6 | i | 55.8* | -1.5 | 13.5
CN(C)c1cccc(/C=C2\CC3(OC(=O)c4ccccc4)CCCN2C3)c1 (stereo not given) | -16.8 | -10.7 | . | -3.7 | 0.5 | .
COc1ccc(N(CC(=O)Nc2cccc(C(=O)O)c2)S(=O)(=O)c2c(C)noc2C)cc1 | -1.8 | 8.0 | . | -1.0 | 12.8* | -3.6
COc1ccc(S(=O)(=O)CC(=O)c2cc3cc(Br)ccc3oc2=O)cc1 | -2.7 | -44.9 | i | -5.0 | -21.2 | 28.8*
